This is part of a sample that, as a whole, favours compounds with a hit. Of some 83,000 tested, about 20% had one in any assay.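 Testing used 96-well plates and a 48-hour single-concentration exposure. Example: -40 means 40% of the starting cells died.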 A number with no mark means an inactive call. Active and inactive are the calls of the source. Rule for the calls: active = growth percent below 10; inactive = the rest.
Key:
Assay in all cases: NCI-60 one-dose screen, 48 h (100 = growth as untreated, 0 = no growth, -100 = all killed)
Settings in all cases: 10 µM unless noted
[1] = system: T-47D breast
[2] = system: BT-549 breast
[3] = system: MDA-MB-435 melanoma
[4] = system: SW-620 colon
[5] = system: MCF7 breast
[6] = system: HCT-116 colon
[7] = system: HCC-2998 colon
[8] = system: KM12 colon

CCN=C1C=CC(=C(c2ccc(N)cc2)c2ccc(N(CC)CC)c(C)c2)C=C1 was tested, and the growth [1] was 1.14% (active), the growth [2] was -31.8% (active) and the growth [3] was -41.2% (active). For the same compound, the growth [4] was 4.24% (active), the growth [5] was -11.5% (active) and the growth [6] was -17.5% (active). For the same compound, the growth [7] was -4.16% (active) and the growth [8] was -88.4% (active).
For N#C/C(=C\c1ccc(-c2ccc(Cl)c(Cl)c2)o1)c1nc(-c2ccco2)cs1, the growth [1] was -21.3% (active), the growth [2] was 109% and the growth [3] was 103%. It also gave a growth [4] of 103%, a growth [5] of 12.5% and a growth [6] of 97.9%. For the same compound, the growth [7] was 0.932% (active) and the growth [8] was 50.6%.
Cc1cc(N2CCN(c3ccnc4cc(Cl)ccc34)CC2)nc(NC2CCCCC2)n1 was tested, and the growth [1] was 7.8% (active), the growth [2] was 51.9% and the growth [3] was -6.47% (active). The growth [4] was 14.9%, the growth [5] was 12.8% and the growth [6] was 3.19% (active). The growth [7] was 18.2% and the growth [8] was 30.1%.
Work on Nc1ccn(-c2ccc(Br)cc2)c(=O)n1 yielded a growth [1] of 202%, a growth [2] of 105% and a growth [3] of 96.6%. The growth [4] was 98.8%, the growth [5] was 108% and the growth [6] was 102%. For the same compound, the growth [7] was 29.7% and the growth [8] was 121%.
In the case of CCc1nc(N)nc(N)c1C#CC(C)c1cc(-c2ccnc(C)c2)c2oc(C)nc2c1 (stereo not given), the growth [1] is reported as 9.59% (active), the growth [2] is reported as 18.2% and the growth [3] is reported as 19.4%. For the same compound, the growth [4] was 16.9%, the growth [5] was 8.57% (active) and the growth [6] was 11.6%. For the same compound, the growth [7] was 13% and the growth [8] was 5.92% (active).
Compound Cc1ccc(NC(=O)C2CCC(CN3CCN(C)CC3)CC2)cc1Nc1nccc(-c2cccnc2)n1 (stereo not given) has a growth [1] of 86.2%, a growth [2] of 103% and a growth [3] of 93.5%. The growth [4] was 98.4%, the growth [5] was 83.8% and the growth [6] was 101%. For the same compound, the growth [7] was 106% and the growth [8] was 97.3%.
With COc1ccc(-c2cc(C(=O)N=Nc3c(O)[nH]c4ccc(Br)cc34)no2)cc1 the growth [1] was 93.6%, the growth [2] was 107% and the growth [3] was 101%. The growth [4] was 93.7%, the growth [5] was 94.1% and the growth [6] was 91.6%. The growth [7] was 104% and the growth [8] was 100%.
For O=C(NCCN1CCOCC1)Nc1ccc(-c2cc3c(Nc4ccc(Oc5cccc(C(F)(F)F)c5)c(Cl)c4)ncnc3s2)cc1, the growth [1] was -1.15% (active), the growth [2] was 40% and the growth [3] was 1.05% (active). The growth [4] was -46.8% (active), the growth [5] was -2.16% (active) and the growth [6] was -13% (active). For the same compound, the growth [7] was 5.37% (active) and the growth [8] was -65% (active).
With Nc1n[nH]c2ccc([C@@H]3Nc4ccc5[nH]ncc5c4[C@H]4C5C=CC(C5)[C@@H]34)cc12 (stereo not given in full) the growth [1] was 80%, the growth [2] was 3.98% (active) and the growth [3] was -28.1% (active). The growth [4] was 22.8%, the growth [5] was 17.8% and the growth [6] was 6.63% (active). The growth [7] was 14.3% and the growth [8] was 10.4%.
In the case of COc1cccc(-c2nc3sccn3c2-c2ccnc(NCCNS(=O)(=O)c3ccccc3)c2)c1, the growth [1] is reported as -18.3% (active), the growth [2] is reported as 6.29% (active) and the growth [3] is reported as 22.6%. It also gave a growth [4] of 40.8%, a growth [5] of 27.4% and a growth [6] of 18.5%. It also gave a growth [7] of 53.2% and a growth [8] of 22.2%.
O=C1c2ccccc2C(=O)c2c1ccc1[nH]c(-c3cccs3)nc21 showed a growth [1] of 56.1%, a growth [2] of 65.5% and a growth [3] of 101%. It also gave a growth [4] of 90.7%, a growth [5] of 66.4% and a growth [6] of 70.5%. It also gave a growth [7] of 99.3% and a growth [8] of 70.5%.
For CC[N+](CC)=c1sc2c(s1)C(c1ccc(Cl)cc1)Oc1ccc(Cl)cc1-2 (stereo not given), the growth [1] was -2.38% (active), the growth [2] was 4.07% (active) and the growth [3] was 2.5% (active). The growth [4] was 2.29% (active), the growth [5] was 4.58% (active) and the growth [6] was 6.48% (active). The growth [7] was -15.1% (active) and the growth [8] was -28.8% (active).
Compound O=C1/C(=C/c2ccc3c(c2)OCO3)SC(=S)N1CCc1ccc(O)cc1 has a growth [1] of 59.2%, a growth [2] of 96.6% and a growth [3] of 94%. For the same compound, the growth [4] was 111%, the growth [5] was 112% and the growth [6] was 101%. It also gave a growth [7] of 103% and a growth [8] of 86.3%.
With C=C1C(=O)O[C@H]2[C@H]1CC/C(COC(=O)c1cc3cc(OC)ccc3[nH]1)=C\CC[C@@]1(C)O[C@@H]21 the growth [1] was -60.6% (active), the growth [2] was -55.3% (active) and the growth [3] was -91.9% (active). For the same compound, the growth [4] was -75.7% (active), the growth [5] was -61.3% (active) and the growth [6] was -94.8% (active). For the same compound, the growth [7] was -74.2% (active) and the growth [8] was -67.9% (active).
Work on Cn1cc(-c2nonc2-c2c[nH]c3ccc(F)cc23)c2cccnc21 yielded a growth [1] of 16.2%, a growth [2] of 93.1% and a growth [3] of 62.3%. It also gave a growth [4] of 97.3%, a growth [5] of 23.5% and a growth [6] of 90.9%. It also gave a growth [7] of 91.8% and a growth [8] of 67.4%.
For CC1=C[C@H]2c3c(c(O)c(O)c4oc5ccccc5c(=O)c34)[C@H](c3cc(O)c(O)c4oc5ccccc5c(=O)c34)[C@H]2C(C)(C)C1, the growth [1] was 9.72% (active), the growth [2] was -15.3% (active) and the growth [3] was -36% (active). For the same compound, the growth [4] was 11.9%, the growth [5] was 9.6% (active) and the growth [6] was -84.8% (active). For the same compound, the growth [7] was 11.6% and the growth [8] was -1.27% (active).
In the case of O=C1NC(=S)N[C@H]1CC(=O)n1cnc2ccccc21, the growth [1] is reported as 99.6%, the growth [2] is reported as 102% and the growth [3] is reported as 105%. It also gave a growth [4] of 97.2%, a growth [5] of 68.7% and a growth [6] of 104%. The growth [7] was 103% and the growth [8] was 100%.
CCOC(=O)c1cc(C(=O)c2ccc(O)c(O)c2)n2ccc(-c3ccn4c(C(=O)c5ccc(O)c(O)c5)cc(C(=O)OCC)c4c3)cc12 was tested, and the growth [1] was 77.4%, the growth [2] was 96% and the growth [3] was 99.9%. It also gave a growth [4] of 96.1%, a growth [5] of 99.1% and a growth [6] of 98.2%. For the same compound, the growth [7] was 104% and the growth [8] was 97%.
Cc1ccc2oc(=O)cc(C3c4ccc([nH]4)C(c4cc(=O)oc5ccc(C)cc45)c4ccc([nH]4)C(c4cc(=O)oc5ccc(C)cc45)c4ccc([nH]4)C(c4cc(=O)oc5ccc(C)cc45)c4ccc3[nH]4)c2c1 (stereo not given) was tested, and the growth [1] was -28.5% (active), the growth [2] was -49.8% (active) and the growth [3] was -76.1% (active). The growth [4] was -7.64% (active), the growth [5] was -20.9% (active) and the growth [6] was -78.9% (active). The growth [7] was -68.9% (active) and the growth [8] was -73.9% (active).
Compound FC(F)(F)c1[nH]ncc1-c1nc2ccc3n[nH]c(C#Cc4cccnc4)c3c2c2c1CCCC2 has a growth [1] of 48.8%, a growth [2] of 10.3% and a growth [3] of 47.8%. The growth [4] was 19.2%, the growth [5] was 33.9% and the growth [6] was 9.04% (active). The growth [7] was 50.4% and the growth [8] was 22.7%.
In the case of CCN1CCC2(CC1)NC(=O)c1c(c3ccc(Cl)c(Cl)c3n1C)C2C#N (stereo not given), the growth [1] is reported as 75%, the growth [2] is reported as 37.2% and the growth [3] is reported as -59.9% (active). It also gave a growth [4] of 37.6%, a growth [5] of 35% and a growth [6] of 14%. For the same compound, the growth [7] was -5.34% (active) and the growth [8] was 41.2%.
With CCC(=O)c1ccc(Cl)s1 the growth [1] was 105%, the growth [2] was 90.5% and the growth [3] was 114%. For the same compound, the growth [4] was 104%, the growth [5] was 97.8% and the growth [6] was 101%. The growth [7] was 102% and the growth [8] was 107%.
CCc1nnc(CNc2ccc(Cl)cc2)o1 was tested, and the growth [1] was 93.9%, the growth [2] was 96.4% and the growth [3] was 101%. The growth [4] was 97.7%, the growth [5] was 91.3% and the growth [6] was 96.1%. The growth [7] was 97.6% and the growth [8] was 101%.
For Cc1nn(-c2ccc(F)cc2)c2ncnc(Nc3ccc(NC(=O)Nc4ccc(Cl)c(C(F)(F)F)c4)cc3)c12, the growth [1] was 2.53% (active), the growth [2] was 57.9% and the growth [3] was 40.1%. It also gave a growth [4] of 19.9%, a growth [5] of 12.8% and a growth [6] of 32.1%. The growth [7] was 22.2% and the growth [8] was 14.7%.
With CCN1CCN(c2nc(NCCNc3ccnc4cc(Cl)ccc34)c3ccccc3n2)CC1 the growth [1] was -10.8% (active), the growth [2] was 51.8% and the growth [3] was -66.2% (active). The growth [4] was 1.44% (active), the growth [5] was 18.6% and the growth [6] was 1.44% (active). For the same compound, the growth [7] was 35.8% and the growth [8] was 7.58% (active).
Compound O=C1C=CC(=O)N1c1ccc2c(c1)Cc1cc(F)ccc1-2 has a growth [1] of 103%, a growth [2] of 105% and a growth [3] of 102%. The growth [4] was 98.1%, the growth [5] was 90.2% and the growth [6] was 94.3%. The growth [7] was 93.3% and the growth [8] was 102%.
With COc1cccc(-c2nn(C(C)(C)C)cc2-c2ccnc(NCCCNS(=O)(=O)c3cccc4ccccc34)c2)c1 the growth [1] was 102%, the growth [2] was 108% and the growth [3] was 102%. The growth [4] was 106%, the growth [5] was 98.6% and the growth [6] was 98.7%. For the same compound, the growth [7] was 114% and the growth [8] was 99.5%.
Compound Cc1cc(C)c2nc3nc(C)cc(C)c3c(N)c2c1 has a growth [1] of 37.8%, a growth [2] of 56.1% and a growth [3] of 29.5%. For the same compound, the growth [4] was 16.2%, the growth [5] was 8.2% (active) and the growth [6] was 13.9%. For the same compound, the growth [7] was 10.7% and the growth [8] was 22.3%.
With CCCCC/C(C=C(C#N)C#N)=C/c1ccccc1 the growth [1] was 76.1%, the growth [2] was 69.3% and the growth [3] was 27%. The growth [4] was 59.2%, the growth [5] was 38.5% and the growth [6] was 27.7%. The growth [7] was 88.3% and the growth [8] was 72.6%.
With CC(=O)O[C@H]1CC[C@]2(C)[C@H]3CC=C4[C@@H]5CC(C)(C)CC[C@]5(C(=O)NCCNCCNCCN)CC[C@@]4(C)[C@]3(C)CC[C@H]2C1(C)C the growth [1] was -15.1% (active), the growth [2] was 87.2% and the growth [3] was 9.05% (active). The growth [4] was -83.1% (active), the growth [5] was -85.9% (active) and the growth [6] was -80.8% (active). For the same compound, the growth [7] was 1.19% (active) and the growth [8] was 85.3%.
